# Compound activity from PubChem BioAssay.
# Rab9 promoter act = Rab9 promoter activation; hit rate 2.8% among 320,000; Potency, µM (top dose mostly 9.22 µM), hits mostly activators; Huh7 Rab9 promoter-luciferase reporter, luminescence, 24 h; further: nearly all actives have a fitted effect of over 60% in size
#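 Luminescence from Amplite-detected luciferase (10 minutes, ambient) reports Rab9 promoter activation. Before that, stable Rab9-luciferase Huh7 cells (1500/well, reduced-serum OP-MEM I plus 10% FBS) were exposed to compound for 24 hours at 37C.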
# SMN2 splice up = SMN2 splice variant enhancement; AID 1458; HEK293 SMN2-luciferase splicing reporter, luminescence, 30-36 h; hit rate 2.8% among 210,000; Potency, µM (titrated, usually from 46.1 µM), most hits filed as activators; further: nearly all actives have a fitted effect of over 55% in size
#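 qHTS luciferase splicing reporter: luminescence rises when SMN2 exon 7 is included in transfected HEK293 cells. Compound exposure lasted 30-36 h at 37C, with 4.5 mM final sodium butyrate as control, followed by a ONE-Glo read.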
# FLuc counter = inhibits or activates purified firefly luciferase, miR-21 counter-screen. AID 588342. Potency, µM (titrated, usually from 57.5 µM), hits mostly inhibitors. purified FLuc, Km substrates, luminescence inhibition. hit rate 6.9% among 360,000. P08659; further: nearly all actives have a fitted effect of over 55% in size
# Target sequence (P08659 whole entry, looked up): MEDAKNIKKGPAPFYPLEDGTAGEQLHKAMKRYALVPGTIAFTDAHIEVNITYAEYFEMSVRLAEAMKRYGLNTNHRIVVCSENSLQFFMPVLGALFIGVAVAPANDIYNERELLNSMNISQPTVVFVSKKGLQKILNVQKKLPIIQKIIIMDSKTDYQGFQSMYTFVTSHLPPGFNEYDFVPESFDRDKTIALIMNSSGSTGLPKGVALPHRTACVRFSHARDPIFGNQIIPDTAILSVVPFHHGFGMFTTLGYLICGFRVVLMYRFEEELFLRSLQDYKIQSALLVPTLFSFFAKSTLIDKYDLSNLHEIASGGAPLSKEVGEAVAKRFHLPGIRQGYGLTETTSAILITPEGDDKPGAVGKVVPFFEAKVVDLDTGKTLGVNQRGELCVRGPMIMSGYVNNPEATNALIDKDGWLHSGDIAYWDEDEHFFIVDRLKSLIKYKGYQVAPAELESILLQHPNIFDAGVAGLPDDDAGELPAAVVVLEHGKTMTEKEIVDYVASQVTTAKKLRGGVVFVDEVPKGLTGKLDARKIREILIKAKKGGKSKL
#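 Purified P. pyralis luciferase, 10 nM final, with Km-level 10 uM D-luciferin and 10 uM ATP in 50 mM Tris acetate pH 7.5, 10 mM Mg acetate, 0.01% Tween-20, 0.05% BSA; 6-point qHTS titration about 60 µM downward; luminescence read.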
# ELG1 genotox = genotoxicity induction in ELG1-luciferase HEK293T cells; HEK293T ELG1-luciferase reporter, luminescence, 16 h; Potency, µM (top dose mostly 46 µM), most hits filed as activators; hit rate 1.3% among 330,000; further: nearly all actives have a fitted effect of over 60% in size
#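 HEK293T cells expressing luciferase-tagged ELG1 were exposed to compound or DMSO vehicle for 16 hr at 37 °C and 5% CO2. Luciferase activity was then measured with ONE-Glo after 30 min at room temperature.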
# NPC1 prom act = activators of NPC1 promoter. Huh7 NPC1 promoter luciferase reporter, 24 h. Potency, µM (top dose mostly 9.22 µM), hits mostly activators. hit rate 2.4% among 320,000; further: nearly all actives have a fitted effect of over 60% in size
#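 Quantitative HTS used a cell-based reporter: Huh7 cells stably bearing the NPC1 promoter upstream of luciferase were treated with compounds for 24 h, and promoter activation was read as luminescence.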
# Hits are given with their value; i = inactive; ? = inconclusive; nt = not tested or not shown; [ ] = remark or other dose. Shown are actives, neighbours in structure and some others; about 7.4% of the full set was active somewhere. The call rests on the fitted dose curve; in most records, active means well fitted curve in the direction sought with a large enough effect; inconclusive means small, poorly fitted or top-dose-only effect, or another doubt; inactive means no such curve, though single readings can be large; an effect the other way counts as inactive or inconclusive.
SMILES,Rab9 promoter act,SMN2 splice up,FLuc counter,ELG1 genotox,NPC1 prom act
Cc1cc(C)n(-c2nc(NCCCO)c3c4c(sc3n2)CCCC4)n1,i,i,21.3µM,i,i
O=C(NCc1ccccc1)c1cccc(COc2ccc(Cl)cc2)c1,2.8µM,6.3µM,17µM,?,1.8µM
COc1ccc(F)cc1S(=O)(=O)n1cc(C)nc1-c1ccccc1,i,3.5µM,i,i,i
CCN(CC(=O)Nc1ccc2c(c1)OCCO2)C(=O)COc1cc(C)ccc1Cl,i,nt,i,i,i
Cc1cc(-c2ccccc2)nc(N(C)N)c1S(C)(=O)=O,i,i,i,i,i
COC(=O)CC1C(C)(C)C(=O)C2CC3=C(CC[C@]4(C)C3=CC(=O)OC4c3ccoc3)[C@@]1(C)C2=O (some centres not stated),nt,i,nt,nt,nt
Cc1ccc(N=Nc2c(C)[nH]n(C(N)=S)c2=O)cc1C,3.5µM,10µM,3.8µM,?,3.5µM
COc1cccc(-c2noc(C3CCCN(C(=O)c4cccc(F)c4)C3)n2)c1 (configuration not stated),i,nt,i,i,i
Cc1ccc(OCC(=O)Nc2ccccc2C(=O)OCc2cc(=O)n3ccsc3n2)cc1C,nt,nt,i,nt,nt
Cc1ccc(-c2noc(CN3CCOCC3)n2)cc1,2.8µM,?,17µM,?,3.2µM
CCCN1CCC(=O)N([C@H](CSc2ccccc2)CC(C)C)CC1,3.2µM,nt,21µM,?,3.2µM
Cc1nnc(SCc2ccccc2Cl)c2cc3occc3n12,nt,nt,17µM,nt,nt
O=C(CCSCc1ccccc1Cl)N1CCN(c2ccccn2)CC1,?,i,23.9µM,i,?
OCc1nc2ccc(Cl)cc2[nH]1,i,nt,i,i,i
Cc1cccc(N2CCN(C(=O)c3ccc4c(c3)N(Cc3cccc(Cl)c3)C(=O)c3ccccc3S4=O)CC2C)c1 (configuration not stated),nt,nt,i,nt,nt
CCc1ccc(Nc2oc(C)cc(=O)c2C(C)=O)cc1,i,i,19µM,i,i
CC(C)COC(=S)Nc1ccccc1,i,i,17µM,?,i
Cc1nn(-c2ccccc2)c2c1N(CC(=O)N1CCN(c3cccc(Cl)c3)CC1)C(=O)CS2,nt,nt,i,nt,nt
Cc1ccc(C)c(NC(=O)c2ccc3c(=O)n4c(nc3c2)CCC4)c1,?,nt,15µM,i,?
COc1ccc(-n2nc(C(=O)NCC(=O)N3CCN(c4ccccc4F)CC3)c3ccccc3c2=O)cc1,?,nt,0.34µM,i,?
CC(C)Oc1ccc(CNC(=O)c2ccc(NC(=O)c3nsc4ccccc34)cc2)cc1,nt,nt,7.57µM,nt,nt
Cc1nn(-c2ccc(N3CCOCC3)nn2)c(C)c1CCC(=O)NCc1ccc(Cl)cc1,nt,nt,i,nt,nt
COc1ccc(Cc2ccccc2C(=O)O)c2ccccc12,nt,i[9.22 µM],nt,nt,nt
O=[N+]([O-])c1ccc(N=Nc2c(Cl)cc(O)cc2Cl)cc1,i,nt,2.7µM,i,i
Cc1nc2sc(-c3ccccc3)cc2c(=O)n1/N=C/N(C)C,2.8µM,11µM,19µM,?,2.5µM
SMILES,Rab9 promoter act,SMN2 splice up,FLuc counter,ELG1 genotox,NPC1 prom act
CCOC(=O)c1c(C)[nH]c(C)c1S(=O)(=O)N1CCCC(C(=O)Nc2ccc(F)cc2F)C1 (configuration not stated),nt,nt,i,nt,nt
Cc1ccc2cccc(N=Cc3c(C)[nH]n(-c4ccccc4)c3=O)c2n1,i,nt,17µM,?,i
COc1cc(Cl)c(C)cc1NC(=O)COc1ccc(C)nc1[N+](=O)[O-],4µM,nt,i,i,?
CCn1c(=O)c2cc(C(=O)Nc3cc(F)ccc3F)sc2c2ccccc21,nt,i,i,nt,nt
CCc1ccc(CCC(=O)Nc2ccccc2C(=O)O)o1,?,?,19µM,?,?
CS(=O)(=O)N1CCC2(CCCN(C(=O)Nc3ccccc3)C2)CC1,nt,i,nt,nt,nt
N/C(=N\OC(=O)Cc1ccccc1)c1cccnc1,i,i,i,i,i
CCn1c(SCC(=O)OC)nc2cc(S(=O)(=O)N3CCOCC3)ccc21,i,nt,i,i,i
CCOC(=O)c1ccc(Nc2ncnc3nc[nH]c23)cc1,?,10µM,?,?,?
CC(C)(C)c1ccc(C(=O)Nc2ccc(C(=O)OCc3cc(=O)n4ccsc4n3)cc2)cc1,nt,nt,i,nt,nt
c1ccc(-c2cc(-c3nc4ccccc4[nH]3)c3ccccc3n2)cc1,i,i,?,i,i
Cc1ccc(Cn2c(C)c(CNCc3ccc(OC(C)C)cc3)c(C(=O)O)c2C)cc1,nt,i,i,nt,nt
COCCn1c(C)cc(C(=O)COC(=O)c2[nH]c(C)c(C(C)=O)c2C)c1C,i,nt,i,i,i
CCOc1ccccc1CNC(=O)c1cccn1-c1nnc(N2CCCC2)s1,nt,nt,i,nt,nt
CCCCOc1ccc(CNC(=O)c2cnc3sc(N4CCOCC4)nn3c2=O)cc1,nt,nt,i,nt,nt
CCCOC(=O)c1cc(NC(=O)/C=C/c2ccccc2)ccc1O,i,nt,15.1µM,i,i
O=C(Nc1ccccc1Cl)c1ccc(-c2ccccn2)s1,1.4µM,nt,3.4µM,?,2µM
Cc1ccc(C2=N/C(=C\c3c(C)nn(-c4ccccc4)c3N3CCCC3)C(=O)O2)cc1,i,i,i,i,i
COc1ccc(NCc2cc3cc4c(cc3n(CC(=O)Nc3ccc(F)cc3F)c2=O)OCO4)cc1,nt,nt,i,nt,nt
COc1ccc(OC(=O)COc2cccc(C)c2)cc1,i,nt,15µM,i,i
Cc1cccc(NC(=O)c2c(C)cc(C)nc2SCC(=O)c2ccccc2)c1,nt,nt,i,nt,nt
Cc1cc(Cl)ccc1NC(=O)c1cccc(NC(=O)N2CCSc3ncccc32)c1,nt,nt,i,nt,nt
CCSc1nnc(-c2ccccc2SC)o1,i,i,?,i,i
COc1cc(OC)cc(-c2cc3nc(C)c(CCC(=O)O)c(C)n3n2)c1,i,i,15.1µM,i,i
COc1cc(CCN2C(=O)c3cccc4cccc(c34)C2=O)c(S(=O)(=O)NCCCO)cc1OC,i,i,21.3µM,i,i
SMILES,Rab9 promoter act,SMN2 splice up,FLuc counter,ELG1 genotox,NPC1 prom act
CC(C)C(=O)Nc1ccc(NC(=O)c2ccccc2Cl)nc1,3.2µM,nt,21µM,16µM,?
CCOc1ccc(C(=O)NCc2cccs2)cc1,?,i,i,i,i
COc1ccc(-c2nn(-c3ccccc3)cc2C(=O)N(C)CC(=O)Nc2cccc(F)c2)cc1,i,nt,i,i,i
Cc1cc(NC(=O)COC(=O)[C@H](Cc2c[nH]c3ccccc23)NC(=O)c2ccc(F)cc2)no1,i,i,17µM,i,i
N[C@H](C(=O)O)[C@@H](O)c1cnc[nH]1,nt,i[9.22 µM],nt,nt,nt
COc1ccc(Oc2ccc(C(F)(F)F)cc2NC(=O)c2ccc(OC)cc2)cc1,i,nt,i,i,i
Cc1ccc(NC(=O)CN2C(=O)C3(SCC(=O)N3c3cccc(Cl)c3)c3ccccc32)cc1C (configuration not stated),nt,nt,i,nt,nt
O=C1C2=C(C(=O)c3ccccc31)C1O[C@](c3ccsc3)(Cc3ccccc31)O2,i[1.84 µM],nt,i[11.5 µM],nt,i[1.84 µM]
NC(=O)CSc1nc2sc(-c3ccccc3)cc2c(=O)n1N,i,i,?,i,i
Clc1ccc(N=C2SCC3CCCCN23)cc1 (configuration not stated),2.51µM,nt,9.53µM,i,3.98µM
CC(=O)NC12CC3CC(C1)CC(C(=O)OCC(=O)c1ccc4c(c1)OCCO4)(C3)C2,0.1µM,i,0.24µM,?,0.5µM
COc1ccc(-c2nc3cc([N+](=O)[O-])ccc3o2)cc1,1.58µM,nt,0.477µM,?,2.51µM
